PubChem BioAssay AID1376 (SRMLSC, 2008)
Out of some 220,000 compounds screened, about 530 (0.24%) were called active. The sample as a whole holds a higher share of actives than the screen did. Entries with a potency or affinity are not part of this list. A number with no mark means an inactive call. Rule as the data show it: active = inhibition above about 13%; inconclusive = no clear call, values can overlap the other calls; inactive = below that.

The compounds below were run against Bifunctional protein GlmU (Mycobacterium tuberculosis (strain ATCC 25618 / H37Rv)) (UniProt P9WMN3) (assay: inhibition of mycobacterial GlmU enzyme – biochemical, glucosamine-1-phosphate acetyltransferase (AID 1376;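 also: 0% = complete reaction with vehicle and 100% = reaction without substrate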)). Settings: M. tuberculosis GlmU acetyltransferase enzyme assay; stronger effect = higher value;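 tested at 30 µM in the primary screen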.
Chain of Bifunctional protein GlmU (Mycobacterium tuberculosis (strain ATCC 25618 / H37Rv)) (P9WMN3 whole entry, looked up): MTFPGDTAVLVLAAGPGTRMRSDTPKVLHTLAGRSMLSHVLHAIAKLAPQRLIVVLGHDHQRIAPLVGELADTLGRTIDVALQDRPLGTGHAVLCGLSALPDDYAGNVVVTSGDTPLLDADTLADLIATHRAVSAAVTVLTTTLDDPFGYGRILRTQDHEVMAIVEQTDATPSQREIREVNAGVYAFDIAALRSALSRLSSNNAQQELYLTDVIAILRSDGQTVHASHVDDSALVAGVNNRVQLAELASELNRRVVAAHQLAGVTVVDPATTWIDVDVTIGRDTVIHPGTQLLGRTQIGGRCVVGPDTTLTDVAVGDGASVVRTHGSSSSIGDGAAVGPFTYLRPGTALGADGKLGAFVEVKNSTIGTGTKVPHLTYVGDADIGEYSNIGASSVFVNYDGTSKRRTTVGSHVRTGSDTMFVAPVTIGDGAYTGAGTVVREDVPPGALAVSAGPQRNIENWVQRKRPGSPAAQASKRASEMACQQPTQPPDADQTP

| SMILES | inhibition |
| --- | --- |
| N#Cc1cccc(C#N)c1N1CCC(C#N)CC1 | -4.3% |
| O=C(O)C1Nc2c(C(=O)N3CCOCC3)cccc2C2C=CCC12 (stereo not drawn) | 1.95% |
| COC(=O)c1ccc(S(=O)(=O)N2CCCCCC2)n1C | 12.8% (active) |
| Cn1nnc(CC[N+](C)(C)C)n1 | -0.54% |
| COc1cc(C(=O)N2CCCC(c3nc(-c4cccs4)no3)C2)cc(OC)c1OC (stereo not drawn) | 2.49% |
| Cc1ccc(-n2c(COc3cccc(C)c3)n[nH]c2=S)cc1 | 1.39% |
| O=C(CSc1nnc(-c2cccs2)n1-c1ccccc1)NCc1ccc2c(c1)OCO2 | 4.61% |
| CCc1nnc(NC(=O)c2cccc(S(=O)(=O)N3CC(c4ccccc4)CC3=O)c2)s1 (stereo not drawn) | 5.84% |
| O=C(COC(=O)/C=C/c1ccccc1[N+](=O)[O-])NC1CCS(=O)(=O)C1 (stereo not drawn) | 6.21% |
| CC12CCC(C(=O)NC(c3ccccc3)c3ccccc3)(OC1=O)C2(C)C (stereo not drawn) | 13.4% (active) |
| O=[n+]1c2c(n([O-])c3c1CCC3)CCCC2 | -2.34% |
| O=C(O)c1c2c(nc3ccccc13)/C(=C/c1ccc(O)cc1)CCC2 | -1.41% |
| Cc1ccc(OCC(=O)Nc2ccc3c(c2)OCO3)c(C)c1 | 7.84% |
| CC(Sc1ncc(C(F)(F)F)cc1Cl)C(=O)NC(N)=O (stereo not drawn) | -5.25% |
| COc1ccc(NC(=O)N(Cc2cccs2)Cc2cc3cc4c(cc3[nH]c2=O)OCO4)cc1 | 1.28% |
| O=C(Cc1cc(=O)[nH][nH]1)N/N=C/C=C/c1ccccc1 | 3.75% |
| C#CC[N+](C)(C)CCCCCCCCCC | -5.84% |
| CCCn1c(SCC(=O)Nc2ccc(OCC)cc2)nnc1C(C)C | 2.8% |
| Cc1cccc(NC(=S)NCc2cccn2C)c1 | 4.86% |
| O=C(CSc1nnc(-c2ccncc2)o1)NC1C2CC3CC(C2)CC1C3 (stereo not drawn) | 1.35% |
| O=C(Cc1ccccc1[N+](=O)[O-])NCc1ccc2c(c1)OCO2 | 14% (active) |

| SMILES | inhibition |
| --- | --- |
| Cc1cccc(-n2c(C)cc(/C=C3/C(=N)N4C(c5ccccc5)=CSC4=NC3=O)c2C)c1 | 1.75% |
| COC(C/C=C\[C@H](O)COCc1ccccc1)OC | 6.23% |
| Cc1cccc(C2C3=C(Nc4[nH]n(-c5ccccc5)c(=O)c42)c2ccccc2C3=O)c1 (stereo not drawn) | 14.6% (active) |
| COc1ccccc1Nc1nc(N)nc(CSCCO)n1 | 1.91% |
| COc1ccc(/C=C/C(=O)NNc2cc(=O)n(C)c(=O)n2C)cc1OC | 3.78% |
| CCOC(=O)COc1cnc2ccccc2n1 | 1.75% |
| CCc1nnc2n1N=C(c1ccc([N+](=O)[O-])cc1)CS2 | -0.05% |
| CCC(=O)N1CCc2cc(Br)cc(S(=O)(=O)CCC(=O)N(CC)CC)c21 | -2.77% |
| Cc1cc(C)n2ncc(C(=O)Nc3ccc4c(c3)OCO4)c2n1 | 1.37% |
| Cc1ccc(/C=C2/NC(=O)N(c3ccccc3)C2=O)o1 | -0.29% |
| CC(=O)N(C)N1c2ccccc2CCc2ccccc21 | -8.48% |
| O=C(NCC1CCCO1)c1nc2c(nnn2Cc2ccc(F)cc2)c(=O)[nH]1 (stereo not drawn) | 13.4% (active) |
| NC(=O)c1ccccc1NC(=O)Nc1cccc(Cl)c1 | 14.1% (active) |
| O=C1Nc2ccccc2/C1=N/N=C/c1cccc(O)c1 | 0.15% |
| COc1cc(/C=N/NC(=O)c2ccc(F)cc2)ccc1OC(=O)c1ccco1 | 1.03% |
| COc1ccc(S(=O)(=O)NCC2CCCN(C(=O)CNC(C)=O)C2)cc1 (stereo not drawn) | -0.35% |
| Nc1ccc(S(=O)(=O)N2CCCC2)cc1Cl | 0.44% |
| O=C1C2C(c3ccccc3)=NN(c3ccccc3)C2C(=O)N1c1ccccc1 (stereo not drawn) | 0.94% |
| Cn1c(=O)c2c(nc(SCC(=O)c3ccccc3F)n2C)n(C)c1=O | 2.09% |
| COc1ccc(Cc2c(O)nc[nH]c2=O)cc1 | 22.8% (active) |
| COc1cc(NS(=O)(=O)c2ccc(Nc3nc(-c4ccccn4)cs3)cc2)nc(OC)n1 | -0.88% |

| SMILES | inhibition |
| --- | --- |
| O=C(O)c1cccc(N/N=C/c2ccc(-c3ccccc3)cc2)c1 | -0.74% |
| CC(=O)Nc1ccc2ccccc2c1 | 1.2% |
| O=C(NNC(=S)NC(=O)c1cccnc1)c1ccccc1 | -2.11% |
| O=c1cc(O)c2c(=O)n(-c3ccccc3)c3ccccc3c2o1 | 0.8% |
| C=CCOc1c(CNc2cccc(C(=O)O)c2)cccc1OC | -2.58% |
| O=C(O)c1cccc(Cn2c(Cl)c(/C=N/NC(=O)c3ccccc3O)sc2=O)c1 | 5.34% |
| COc1ccc(/C=N/N(Cc2ccccc2)c2ccccc2)cc1O | 6.68% |
| Cc1cccc(S(=O)(=O)Nc2cccc3c2C(=O)c2ccccc2-3)c1 | 2.87% |
| CCc1ccccc1NC(=O)c1cccc(NC(=O)/C=C/c2ccco2)c1 | -2.87% |
| COc1ccc(OCC(=O)c2c(O)c3ccccc3oc2=O)cc1 | 13.8% (active) |
| N=C1/C(=C\c2ccc(-c3cccc(Cl)c3)o2)C(=O)N=C2SC=C(c3ccccc3)N12 | -2.27% |
| CCN(CC)C(=O)CSc1nc2ccccc2c(=O)n1CC1CCCCC1 | 13.3% (active) |
| CCOC(=O)c1nc(NCc2ccccc2C)c2ccccc2n1 | -3.26% |
| Cc1ccc(CN2C(=O)N/C(=C/c3ccc(-c4ccc(C(=O)O)cc4)o3)C2=O)cc1 | 4.7% |
| C=C(C)C(=O)Nc1cccc(C2=NOC3(C2)C[C@@H](C(N)=O)N(C(=O)CC(c2ccccc2)c2ccccc2)C3)c1 (stereo partly drawn) | 14.4% (active) |
| O=C(NCCO)c1ccc2nc(-c3ccco3)c(-c3ccco3)nc2c1 | 5.04% |
| CCOC(=O)c1c(C)[nH]c(C(=O)CSc2nc3ccccc3o2)c1C | -3.5% |
| CC(C)(C)C1CCC(=NNC(=O)c2cc3c(s2)CCCC3)CC1 (stereo not drawn) | -4.64% |
| O=[N+]([O-])c1ccc(O)c(/C=N/Nc2nc3ccccc3[nH]2)c1 | 2.26% |
| CC(C)Oc1ccc(C2CCC(=O)NC2=O)cc1 (stereo not drawn) | 13.8% (active) |
| CCOC(=O)CSC1=C(C#N)C(c2ccccc2OCC)C(C(=O)OCC)C(=O)N1 (stereo not drawn) | 13.2% (active) |
